{
  "source": "PubChem BioAssay (NCATS)",
  "note": "Inconclusive results are not listed. A number with no mark means an inactive call. The source made the active and inactive calls. Calls come from the whole dose curve; as a rule, active = well fitted cell-killing curve with a large enough effect; inconclusive = small, poorly fitted or top-dose-only effect; inactive = flat fitted curve, though single readings scatter. Potency is the fitted concentration of half-maximal effect.",
  "data": [
    {"test": "Cell Viability - Mesenchymal (AID 546);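 note: cells exposed to compound for 40 hours before reading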;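 for activity change, negative = cytotoxicity: 0% = DMSO only and -100% = 100 µM tamoxifen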", "conditions": "mesenchymal cells viability, qHTS; activity change, negative = cytotoxicity: at 91.7 µM (top of the series)", "text": "NIH Chemical Genomics Center [NCGC]\nNIH Molecular Libraries Screening Centers Network [MLSCN]\nNational Institutes of Environmental Health Sciences [NIEHS]\nNational Toxicology Program [NTP]\nWe have developed a 1536-well cell-based assay for quantitative high throughput screening (qHTS) against a number of cell lines to determine in vitro cytotoxicity of small molecules. This particular assay uses the kidney mesenchymal cell line which is derived from normal human renal glomeruli.\nNCGC Assay Protocol Summary:\nThe CellTiter-Glo luminescent cell viability assay (Promega) is a homogeneous method to measure the number of viable cells in culture. The end point readout of this assay is based on quantitation of intracellular ATP, an indicator of metabolic activity, using the luciferase reaction. Luciferase catalyzes the oxidation of beetle Luciferin to oxyluciferin and light in the presence of ATP. The luminescent signal is proportional to amount of ATP present.\nUsing the CellTiter-Glo luminescent cell viability assay, the amount of cellular ATP was measured in the kidney mesenchymal cell line with complete culture medium following compound treatment for 40 hours. The assay was performed in opaque white Kalypsys 1536-well plates. In the screen, tamoxifen and doxorubicin were used as positive controls. Library compounds were measured for their ability to cause acute toxicity in the cell line, as reflected by a decrease in intracellular ATP levels, in a concentration-dependent manner. […] AC50 values were determined from concentration-response data modeled with the standard Hill equation.\nqHTS protocol for CellTiter Glo kidney mesenchymal cells cellular assay\n[Step] [Parameter] [Value] [Description]\n1. Reagent; 5 uL; 1000 kidney mesenchymal cells/well\n2. Time; 5 hr; 37 °C incubation\n4. Controls; 23 nL; Tamoxifen 0.34 uM to 100 uM & Doxorubicin 0.02 nM to 100 uM\n5. Time; 40 hr; 37 °C incubation\n6. Reagent; 5 uL; CellTiter Glo reagent\n7. Time; 20 min; Room Temperature\n8. Detection; Luminescence; Viewlux plate reader\nKeywords: cell viability, cytotoxicity, Kidney mesenchymal cell line, luminescence, NTPHTS, NTPHTS_NCGC, NIEHS, EPA, DSSTox, MLSMR, MLSCN, NIH Roadmap, qHTS, NCGC", "values": [
      {"smiles": "CCCCNC(=O)NS(=O)(=O)c1ccc(C)cc1", "activity change, negative = cytotoxicity": "4.82%"},
      {"smiles": "NC(=O)N1c2ccccc2C=Cc2ccccc21", "activity change, negative = cytotoxicity": "0.639%"},
      {"smiles": "Nc1nc(N)c2nc(-c3ccccc3)c(N)nc2n1", "Potency": "25.1 µM (active)"},
      {"smiles": "O=c1[nH]c(=O)n([C@H]2C[C@H](O)[C@@H](CO)O2)cc1Br", "activity change, negative = cytotoxicity": "2.5%"},
      {"smiles": "COc1cc(Cc2cnc(N)nc2N)cc(OC)c1OC", "activity change, negative = cytotoxicity": "-3.19%"},
      {"smiles": "CN=C(NC#N)NCCSCc1nc[nH]c1C", "activity change, negative = cytotoxicity": "1.9%"},
      {"smiles": "COC(=O)[C@H]1[C@H]2C[C@@H]3c4[nH]c5cc(OC)ccc5c4CCN3C[C@H]2C[C@@H](OC(=O)c2cc(OC)c(OC)c(OC)c2)[C@@H]1OC", "activity change, negative = cytotoxicity": "-90.3% (active)"},
      {"smiles": "COc1ccc(CN(CCN(C)C)c2ccccn2)cc1", "activity change, negative = cytotoxicity": "-6.64%"},
      {"smiles": "CCCCOCCOCCOCc1cc2c(cc1CCC)OCO2", "activity change, negative = cytotoxicity": "2.91%"},
      {"smiles": "NC(=Nc1ccccc1)Nc1ccccc1", "activity change, negative = cytotoxicity": "-1.63%"},
      {"smiles": "Nc1ncn([C@@H]2O[C@H](CO)[C@@H](O)[C@H]2O)c(=O)n1", "Potency": "31.6 µM (active)"}
    ]}
  ]
}
